Screening data as filed in PubChem.
This is a sample that favours compounds with a hit; in the whole collection about 2.2% have one here.
PfHsp90 yeast 2 = growth inhibition of PfHsp90-expressing yeast, primary screen, antimalarial PfHsp90 inhibitor project, S. cerevisiae, BacTiter-Glo luminescence, single point, set 2 | inhibition, % at 9.4 µM | BacTiter-Glo ATP, 48 h; yeast lacking PDR1 and PDR3 efflux regulators | 310,000 tested, 0.32% active;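 active means every replicate shows inhibition above about 80%, whatever the replicate mean, limit read from the data; inconclusive means mean inhibition reaches the set limit but some replicate falls short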
Calb FLC = C. albicans growth inhibition with fluconazole, primary screen, CaCi-2 strain, Alamar Blue fluorescence. C. albicans CaCi-2 (fluconazole-resistant clinical isolate) + fluconazole, 48 h. growth inhibition, % (no concentration beside the values). 300,000 tested, 0.57% active. AID 1979, 2009;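 active means growth inhibition above about 58% in most replicates, limit read from the data, passing the limit was not always enough; inconclusive means exactly half the replicates above a set limit; inactive means most replicates below a set limit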;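 further: all wells also contain fluconazole at 8 µg/ml as a sub-toxic cotreatment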
Shn3 3UTR inh = reduction of Shn3 3'UTR firefly luciferase signal, primary screen, Schnurri-3 inhibitor project, cell-based, Clone20 osteoblasts, set 2; 360,000 tested, 0.52% active; Clone20 osteoblast Shn3 3'UTR firefly luciferase, 24 h; inhibition, % at 12.5 µM;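 active means mean inhibition of at least 75% with every replicate also reaching 75%; inconclusive means mean inhibition at least 75% but some replicate below; inactive means mean inhibition below 75%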
CSC inhib = cancer stem cell viability inhibitors, primary screen, luminescence. cancer stem cell-like cells viability. inhibition, % at 7.5 µM. 300,000 tested, 1.1% active; in the data active means inhibition above about 75%; inconclusive means no clear call, values can overlap the other calls; tested in HMLE shEcad cells
Beta apoptosis = inhibitors of cytokine-induced beta cell apoptosis, primary screen, luminescence; INS-1E cytokine-induced death, ATP luminescence, 48 h; percent of positive-control rescue, neutral wells zero; protection from apoptosis, % (concentration not given with the values); 300,000 tested, 0.8% active; AID 435005, 2010;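 active means Every replicate reaches about 75%, or at least half do and their mean reaches it too, limit read from the data; inconclusive means At least half of replicates reach the limit but their mean does not; inactive means Under half of replicates reach the limit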;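 further: higher means more ATP so stronger rescue from cytokine killing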
Large screens that a line does not name were inactive.

COC(=O)N/N=C/c1ccc(-c2cc(Cl)cc(Cl)c2)o1	Calb FLC 78.9
Cc1ccccc1NC(=O)/C=C/c1ccc([N+](=O)[O-])s1	Calb FLC inconclusive, Shn3 3UTR inh 93, CSC inhib 98, Beta apoptosis 120
Cc1cc(C)nc(NC(=O)/C=C/c2cccs2)c1	CSC inhib 86.0
c1ccc(Nc2ncnc3sc4c(c23)CCC4)cc1	none (no result: CSC inhib, Beta apoptosis)
Cc1ccc(C(=O)NC(=C(Cl)Cl)S(=O)(=O)c2ccc(Cl)cc2)cc1	none
Cc1ccc(NC(=O)NC2CCCCCCC2)c(C)c1	Calb FLC 112
CCCC(=O)NC(c1ccc(Cl)cc1)c1ccc2cccnc2c1O (stereo not given)	PfHsp90 yeast 2 115, Calb FLC 108, CSC inhib 106, Beta apoptosis 113
Cc1ccc(N2NC(=O)/C(=C/c3ccc(-c4ccc(Cl)c(C(=O)O)c4)o3)C2=O)cc1C	none (no result: Beta apoptosis)
CN(Cc1ccccc1)S(=O)(=O)c1ccc(C(=O)Nc2nnc(C3CC3)o2)cc1	Calb FLC 85
COc1ccc(-n2c(C)cc(C(=O)CSc3ccc(NC(C)=O)cc3)c2C)cc1	CSC inhib 169
Cc1ccc(NC2=CC(=O)C(=O)c3ccccc32)c(C)c1	Beta apoptosis 101.5 (no result: Calb FLC, CSC inhib)
Cc1ccccc1Oc1cc(NC(=O)CCCn2nc(C)c([N+](=O)[O-])c2C)cc([N+](=O)[O-])c1	Beta apoptosis 105
Cc1ccc(C(=O)N/N=C/c2cccc(OC(=O)/C=C/c3ccco3)c2)cn1	none
O=C(Nc1ccccc1)C1=C[C@@H](c2ccccc2)C[C@@H](OCc2ccc(CO)cc2)O1	none
COc1ccc2c(CC(=O)OCC(=O)N(C)c3c(N)n(Cc4ccccc4)c(=O)[nH]c3=O)coc2c1	Shn3 3UTR inh 93.9 (no result: Calb FLC, CSC inhib, Beta apoptosis)
O=C(/C=C/c1ccc(Cl)cc1)Nc1cc(S(=O)(=O)N2CCOCC2)ccc1N1CCOCC1	none (no result: PfHsp90 yeast 2, Calb FLC)
CC(=O)c1cn(CCOc2cc(C)ccc2C)c2ccccc12	Shn3 3UTR inh 89.9, Beta apoptosis 88.9
CCCOC(=O)c1ccc(Oc2c(-c3ccc(O)cc3O)n[nH]c2C)cc1	CSC inhib 117
CCC(=O)NC(c1ccco1)c1cc(Cl)c2ccccc2c1O (stereo not given)	none (no result: Calb FLC)
COc1ccc(CCN(C)C(=O)c2cc(S(=O)(=O)N3CCCCC3)ccc2Cl)cc1OC	none (no result: PfHsp90 yeast 2)
CC1CCN(S(=O)(=O)c2ccc3c(c2)N(CC(=O)NCCN2C(C)CCCC2C)C(=O)CS3)CC1 (stereo not given)	none
CC(C)n1nnnc1SCC(=O)Nc1cccc(F)c1	none (no result: CSC inhib, Beta apoptosis)
CC1=CC2=NC(=O)C(c3ccccc3)C(=O)N2C=C1 (stereo not given)	none (no result: Calb FLC, CSC inhib, Beta apoptosis)
CSc1ccc(CN2CCC2(C)C(=O)NCc2ccc3c(c2)OCO3)cc1 (stereo not given)	none (no result: PfHsp90 yeast 2, Calb FLC, CSC inhib, Beta apoptosis)
Cc1ccc(-c2nc(NCc3ccco3)c3ccccc3n2)cc1	CSC inhib 96.4 (no result: PfHsp90 yeast 2)
CCOC(=O)C1CCCN(S(=O)(=O)c2ccc(S(=O)(=O)N3CCCC3)cc2)C1 (stereo not given)	Shn3 3UTR inh 87.9
COc1ccc(-n2c(=O)c3c4c(sc3n3c(=S)[nH]nc23)CCCC4)cc1	Calb FLC 93
CC(=O)c1csc(COc2ccc(Cl)cc2)n1	none
CCCC(=O)NC(c1ccccc1Cl)c1c(O)ccc2ccccc12 (stereo not given)	none
O=C1C=CC(=Nc2ccc(F)cc2)O1	PfHsp90 yeast 2 119 (no result: Calb FLC, CSC inhib, Beta apoptosis)
Cc1cccc(C)c1NC(=O)CS(=O)CC(=O)NCC1OCCc2ccccc21 (stereo not given)	none
O=c1cc(-c2ccc(F)cc2)[nH][nH]1	none
CSCCC(c1nnnn1C1CCCCC1)N1CCN(C/C=C/c2ccccc2)CC1 (stereo not given)	none (no result: PfHsp90 yeast 2, Calb FLC, CSC inhib, Beta apoptosis)
Cc1ccc2nc(-c3ccccn3)cc(C(=O)Nc3ccc(S(=O)(=O)N4CCOCC4)cc3)c2c1	none
CC(NC(=O)Cn1ncc(Cl)c(Cl)c1=O)C12CC3CC(CC(C3)C1)C2 (stereo not given)	Shn3 3UTR inh 98, CSC inhib 116
O=C(Cc1ccc(N2CCNC2=O)cc1)N1CCCC(Nc2ccc(F)c(F)c2)C1 (stereo not given)	CSC inhib 83
COc1ccc(-n2cc(-c3ccccc3)c3c(N4CCOCC4)ncnc32)cc1	CSC inhib 102
CCCCCc1ccc(OCCCC[n+]2cccc(C)c2)c(CCCCC)c1	Calb FLC 106, CSC inhib 109, Beta apoptosis 111
O=C(Nc1ccc(F)cc1F)c1ccc2ncsc2c1	none
COc1ccc(C(=O)NC[C@H]2O[C@@H](n3cnc4c(N)ncnc43)[C@H](O)[C@@H]2O)cc1OC	none (no result: PfHsp90 yeast 2, Calb FLC, CSC inhib, Beta apoptosis)
O=C(NC(=S)NNC(=O)c1cnccn1)c1ccc(Cl)cc1	Calb FLC 94, CSC inhib 94
CC(=O)Nc1ccc(S(=O)(=O)NC2=C(N3CCN(C)CC3)C(=O)c3ccccc3C2=O)cc1	Beta apoptosis 99 (no result: Calb FLC)
CC(=O)Nc1ccc(NC(=O)c2ccccc2S(=O)(=O)c2ccc([N+](=O)[O-])cc2)cc1	none
O=C(O)c1ccc(Cl)c(S(=O)(=O)N(Cc2ccccc2)c2ccccc2)c1	none
O=C(NCc1cccs1)c1ccc(CS(=O)Cc2ccc(Cl)cc2)o1 (stereo not given)	none (no result: PfHsp90 yeast 2, Calb FLC, CSC inhib, Beta apoptosis)
CC(C)(C)c1ccc(OCC(=O)N/N=C/c2cc(Br)ccc2OC(=O)c2ccco2)cc1	CSC inhib 101
O=C(/C=C/c1ccccc1)c1ccc2c(c1)OCO2	none
CC(C)OCCCNC(=S)N1CCC(C(=O)c2ccc(Cl)cc2)CC1	Beta apoptosis 102.0
Cc1cc(O)c(C(=O)/C=C/c2ccc(Cl)cc2)c(=O)o1	none
COC(=O)c1cc(S(=O)(=O)C(C)C)c(S(C)=O)s1 (stereo not given)	none (no result: Shn3 3UTR inh)
CCOC(=O)c1cc2c(=O)n3ccccc3nc2n(CCOC)c1=NC(=O)c1ccncc1	Calb FLC 114 (no result: PfHsp90 yeast 2)
Cc1ccc(NC(=O)Cn2c(O)c(N=NC(=O)c3ccncc3)c3ccccc32)cc1	none
O=C(N/N=C\c1c(O)ccc2ccccc12)c1ccc(S(=O)(=O)N2CCCCC2)cc1	Calb FLC inconclusive, Shn3 3UTR inh 88.9, CSC inhib 100.2, Beta apoptosis 96.7
CCOC(=O)Nc1nn(-c2ccc(C)cc2)c(=O)c(C#N)c1C	none (no result: PfHsp90 yeast 2)
N#Cc1c(NC(=O)CSc2ncccn2)oc(-c2ccccc2)c1-c1ccccc1	none
COc1ccc(S(=O)(=O)Nc2ccc(N3CCOCC3)cc2)cc1	none
CC(C)N1CCc2c(sc(NC(=O)Cc3ccccc3)c2C(N)=O)C1	none
O=C1NN(c2ccc(Br)cc2)C(=O)/C1=C\c1ccc(O)cc1O	Calb FLC 98.0
Cc1cccc(Oc2ccc(NC(=O)C3=CC=CN4CCS(=O)(=O)N=C34)cc2)c1	none (no result: Calb FLC)
O=C(NCc1ccc(F)cc1)c1cccc2c1C(=O)c1ccc(N3CCOCC3)cc1S2(=O)=O	none (no result: Calb FLC)
CCOc1ccccc1N1CCN(C(=O)c2cccc(-c3ccc(O)cc3)c2)CC1	PfHsp90 yeast 2 104.2
O=C(c1cc(-c2ccc(O)cc2)on1)N1CCN(c2ccccc2)CC1	CSC inhib 104.3
CC(NC(=O)C(=O)N/N=C\c1cccc([N+](=O)[O-])c1)c1ccccc1 (stereo not given)	none
